Reference: PubChem BioAssay AID1159580 (chemical genetic matrix, 2015)
Where “and” joins values, the source holds several entries; their conditions need not be identical. Equal values may be shown once. The whole screen tested about 5,500 compounds, of which about 2,000 (36%) were called active. Inconclusive results (about 18%) are left out. Cut-off read from the data, not from the text of the source: active = normalized growth mostly below about 0.91 (no sharp cut-off); inconclusive = no clear call, values can overlap the other calls; inactive = mostly above about 0.92. This is one part of the list.

Test: chemical genetic growth profiling, strain panel (AID 1159580);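 note: tested at 20 µM; growth read once vehicle control cultures reached saturation at 30 °C; 1 = growth at the plate median or of vehicle wells; lower values mean less growth of the strain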
Settings: S. cerevisiae deletion strains, growth OD

Measured: normalized growth

O=C(O)c1ccccc1C(=O)Nc1ccc(S(=O)(=O)Nc2nccs2)cc1
inactive: locus YAL013W, strain DEP1, stronger effect = lower value 1.01 | locus YAL021C, strain ccr4, stronger effect = lower value 0.977 | locus YAL026C, strain drs2, stronger effect = lower value 0.986 | locus YAL030W, strain snc1, stronger effect = lower value 0.987 | locus YBL061C, strain skt5, stronger effect = lower value 0.968 | locus YBR009C, strain hhf1, stronger effect = lower value 0.994 | locus YBR021W, strain FUR4, stronger effect = lower value 1.01 | locus YBR023C, strain chs3, stronger effect = lower value 0.966 | locus YBR171W, strain sec66, stronger effect = lower value 0.978 | locus YBR229C, strain ROT2, stronger effect = lower value 1 | locus YBR231C, strain swc5, stronger effect = lower value 0.985 | locus YBR279W, strain paf1, stronger effect = lower value 0.991 | locus YCL011C, strain gbp2, stronger effect = lower value 0.978 | locus YCL016C, strain dcc1, stronger effect = lower value 0.954 | locus YCL029C, strain bik1, stronger effect = lower value 0.994 | locus YCL061C, strain MRC1, stronger effect = lower value 0.971 | locus YCL069W, strain vba3, stronger effect = lower value 0.988 | locus YCR088W, strain abp1, stronger effect = lower value 0.987 | locus YDL005C, strain med2, stronger effect = lower value 0.973 | locus YDL035C, strain GPR1, stronger effect = lower value 1.02 | locus YDL040C, strain nat1, stronger effect = lower value 0.977 | locus YDL074C, strain BRE1, stronger effect = lower value 1.01 | locus YDL101C, strain DUN1, stronger effect = lower value 1.01 | locus YDL134C, strain PPH21, stronger effect = lower value 1 | locus YDL185W, strain tfp1, stronger effect = lower value 0.995 | locus YDL192W, strain arf1, stronger effect = lower value 0.998 | locus YDR001C, strain nth1, stronger effect = lower value 0.987 | locus YDR069C, strain doa4, stronger effect = lower value 0.975 | locus YDR101C, strain arx1, stronger effect = lower value 0.984 | locus YDR137W, strain rgp1, stronger effect = lower value 0.963 | locus YDR159W, strain sac3, stronger effect = lower value 0.992 | locus YDR162C, strain NBP2, stronger effect = lower value 1 | locus YDR195W, strain ref2 0.996 | locus YDR297W, strain sur2, stronger effect = lower value 0.988 | locus YDR318W, strain mcm21, stronger effect = lower value 0.999 | locus YDR334W, strain swr1, stronger effect = lower value 0.966 | locus YDR335W, strain msn5, stronger effect = lower value 0.984 | locus YDR388W, stronger effect = lower value 0.993 | locus YDR392W, strain spt3, stronger effect = lower value 0.93 | locus YDR502C, strain sam2, stronger effect = lower value 1 | locus YEL003W, strain gim4, stronger effect = lower value 1.01 | locus YEL037C, strain rad23, stronger effect = lower value 0.981 | locus YEL061C, strain CIN8 (second series), stronger effect = lower value 0.99 | locus YEL061C, strain CIN8, stronger effect = lower value 1.01 | locus YER015W, strain faa2, stronger effect = lower value 0.96 | locus YER016W, strain bim1, stronger effect = lower value 0.993 | locus YER110C, stronger effect = lower value 0.998 | locus YER111C, strain swi4, stronger effect = lower value 0.973 | locus YER155C, strain BEM2 (second series), stronger effect = lower value 0.981 | locus YER155C, strain BEM2, stronger effect = lower value 0.995 | locus YER167W, strain BCK2, stronger effect = lower value 0.996 | locus YFR010W, strain ubp6, stronger effect = lower value 0.999 | locus YGL078C, strain dbp3, stronger effect = lower value 0.994 | locus YGL086W, strain mad1, stronger effect = lower value 0.991 | locus YGL167C, strain pmr1, stronger effect = lower value 0.962 | locus YGL173C, strain kem1, stronger effect = lower value 0.959 | locus YGL227W, strain vid30, stronger effect = lower value 0.985 | locus YGL240W, strain doc1, stronger effect = lower value 0.992 | locus YGL248W, strain PDE1, stronger effect = lower value 1 | locus YGL253W, strain hxk2, stronger effect = lower value 0.984 | locus YGR135W, strain pre9, stronger effect = lower value 0.995 | locus YGR229C, strain SMI1, stronger effect = lower value 1.01 | locus YGR252W, strain gcn5, stronger effect = lower value 0.995 | locus YHR013C, strain ard1, stronger effect = lower value 0.949 | locus YHR027C, strain rpn1, stronger effect = lower value 0.977 | locus YHR030C, strain SLT2, stronger effect = lower value 1 and 1.03 | locus YHR079C, strain IRE1 (second series), stronger effect = lower value 0.995 | locus YHR079C, strain IRE1, stronger effect = lower value 1.05 | locus YHR094C, strain hxt1, stronger effect = lower value 0.994 | locus YHR129C, strain ARP1, stronger effect = lower value 1 | locus YHR142W, strain chs7, stronger effect = lower value 0.959 | locus YHR200W, strain rpn10, stronger effect = lower value 0.995 | locus YIL066C, strain RNR3, stronger effect = lower value 1.01 | locus YIL073C, strain SPO22, stronger effect = lower value 1.01 | locus YIL125W, strain kgd1, stronger effect = lower value 0.991 | locus YIR030C, strain dcg1, stronger effect = lower value 0.993 | locus YJL092W, strain hpr5, stronger effect = lower value 0.983 | locus YJL095W, strain BCK1 (second series), stronger effect = lower value 0.982 | locus YJL095W, strain BCK1, stronger effect = lower value 1.02 and 1.01 | locus YJL115W, strain asf1, stronger effect = lower value 0.973 | locus YJL129C, strain trk1, stronger effect = lower value 0.976 | locus YJL134W, strain LCB3, stronger effect = lower value 1 | locus YJL154C, strain vps35, stronger effect = lower value 0.979 | locus YJL164C, strain tpk1, stronger effect = lower value 0.991 | locus YJL166W, strain qcr8, stronger effect = lower value 0.985 | locus YJL168C, strain set2, stronger effect = lower value 0.993 | locus YJL187C, strain SWE1 (second series), stronger effect = lower value 1.02 | locus YJL187C, strain SWE1, stronger effect = lower value 0.979 | locus YJR043C, strain POL32, stronger effect = lower value 0.995
